Our source for the Potency values is PubChem BioAssay AID588590 (National Center for Advancing Translational Sciences (NCATS), 2011).

The campaign covered roughly 390,000 compounds. About 4,000 (1%) were called active. A call without a number means that no potency is given here. Roughly 7% stayed inconclusive and do not appear here. The call rests on the fitted dose curve; in most records, active means well fitted inhibition curve with a large enough effect; inconclusive means small, poorly fitted or top-dose-only effect, or another doubt; inactive means no such curve, though single readings can be large or run the other way. The sample as a whole holds a higher share of actives than the screen did.
Potency means the concentration at half of the fitted maximal effect.

DNA polymerase iota (Homo sapiens), sequence (Q9UNA4 whole entry, looked up): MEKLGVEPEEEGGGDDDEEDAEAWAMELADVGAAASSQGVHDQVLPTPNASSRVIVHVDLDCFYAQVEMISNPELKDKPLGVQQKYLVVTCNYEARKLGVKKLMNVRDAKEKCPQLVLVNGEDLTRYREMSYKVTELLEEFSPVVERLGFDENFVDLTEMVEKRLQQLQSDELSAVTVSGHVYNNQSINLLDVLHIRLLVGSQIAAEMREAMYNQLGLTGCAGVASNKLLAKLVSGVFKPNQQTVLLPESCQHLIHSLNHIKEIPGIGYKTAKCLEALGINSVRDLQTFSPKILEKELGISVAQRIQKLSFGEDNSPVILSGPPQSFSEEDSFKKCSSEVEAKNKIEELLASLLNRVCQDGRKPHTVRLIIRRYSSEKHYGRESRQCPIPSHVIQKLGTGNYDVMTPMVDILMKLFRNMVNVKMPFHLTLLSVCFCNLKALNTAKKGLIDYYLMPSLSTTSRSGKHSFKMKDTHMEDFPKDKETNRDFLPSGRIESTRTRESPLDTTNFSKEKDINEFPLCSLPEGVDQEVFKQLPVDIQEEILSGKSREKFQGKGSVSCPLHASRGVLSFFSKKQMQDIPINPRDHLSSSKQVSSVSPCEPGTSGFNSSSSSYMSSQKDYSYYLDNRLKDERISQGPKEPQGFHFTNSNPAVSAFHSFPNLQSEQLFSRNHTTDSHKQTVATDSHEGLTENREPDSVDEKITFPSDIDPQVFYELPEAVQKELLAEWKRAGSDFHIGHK

In the assay the target is DNA polymerase iota (Homo sapiens) (UniProt Q9UNA4). The assay can be described thus: qHTS for Inhibitors of Polymerase Iota. The conditions noted are these: Pol iota fluorescent replication assay, 10 min; series mostly up to 115 µM. An outline of the steps:
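Pol iota at 10 nM preincubated 15 min with compounds at room temperature; reaction started with fluorescent substrate, 50 nM final. Fluorescence read kinetically at 0 and 10 min; buffer-only wells as negative control.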
Regarding `Cn1c(=O)c2c(nc(SCC(=O)Nc3ccc(F)cc3)n2Cc2ccccc2)n(C)c1=O`, the Potency entry was “inactive”.

With `COc1ccc(CCNC2=C(Cl)C(=O)N(Cc3ccccc3)C2=O)cc1OC`, the Potency entry was “inactive”.

`Cc1cccc(-n2c(SCC(N)=O)nc3c(oc4ccccc43)c2=O)c1`: the Potency entry was “inactive”.

As to `O=C1C(Cl)=C(Oc2ccccc2)C(=O)c2ccccc21`, the Potency was 1.78 µM (active).

In the case of `CCOc1ccc(-n2nc3ccc(NC(=O)c4ccc(OC)c(Cl)c4)cc3n2)cc1`, the Potency entry is “inactive”.

For the molecule `CC(C)Oc1ccc(CNC(=O)C2CCN(c3nc4ccccc4n(C)c3=O)CC2)cc1`, the Potency result was “inactive”.

In the case of `CCOC(=O)N1CCC(C(N)=O)CC1`, the Potency entry is “inactive”.

As to `CC(C)NC(=O)C1CCC(Cn2c(=O)c3sccc3n(Cc3ccc(F)cc3)c2=O)CC1` (stereo not given), the Potency entry was “inactive”.

Regarding `Cc1cc(/C=C2\SC(=O)N(C)C2=O)c(C)n1-c1cccc(C(=O)O)c1`, the Potency is 17.8 µM (active).

On to `COc1ccc(Cl)cc1NC(=O)CCC(=O)c1ccc(C)cc1`, for which the Potency result is “inactive”.

`CCOc1ccccc1NC(=O)CCc1nnc2ccc(NCc3ccco3)nn12`: the Potency was 50.1 µM (active).

Take `O=C(Nc1ccccc1Cl)N1CCC(CN2CCCCC2)CC1`: the Potency result is “inactive”.

Take `COc1ccc(Cn2c(=O)[nH]c3cc(C(=O)N4CCN(C(=O)c5ccco5)CC4)ccc3c2=O)cc1`: the Potency result is “inactive”.

With `Oc1ccc(N=Cc2sc3ccccc3c2Cl)cc1`, the Potency was 8.91 µM (active).

As to `COc1ccc(C(CCN2CCOCC2)c2c(OC)cc(OC)c3c2OC(=O)CC3c2ccc(OC)cc2)cc1` (stereo not given), the Potency result was “inactive”.

For `Cc1c(CCO)sc[n+]1CC(=O)c1ccc2ccccc2c1`, the Potency entry was “inactive”.

Turning to `O=C(CCc1nc2sc3c(c2c(=O)[nH]1)CCCC3)NCC(=O)Nc1ccccc1Br`, the Potency is 50.1 µM (active).

As to `Cc1cc(C=O)c(C)n1-c1ccc(NC2CCCCC2)c([N+](=O)[O-])c1`, the Potency entry is “inactive”.

Regarding `CCc1nnc(NC(=O)Cc2cccs2)s1`, the Potency is 11.2 µM (active).

For `CCOC(=O)c1c(C)[nH]c2c1-c1ccccc1C(=O)C2=O`, the Potency was 1.41 µM (active).

Take `COC(=O)c1ccccc1NC(=O)c1ccc2c(=O)n3c(nc2c1)CCCCC3`: the Potency entry was “inactive”.

As for `COC1=C(N2CCOCC2)C(=O)c2ccccc2C1=O`, the Potency is 14.1 µM (active).

In the case of `COc1ccccc1NC(=O)C1=C(C)Nc2ncnn2C1c1sccc1C` (stereo not given), the Potency result was “inactive”.

`CCOC(=O)C1CCC(CN(Cc2ccc(OC)cc2)S(=O)(=O)c2ccc(F)c(C(=O)Nc3cc(C)ccc3C)c2)CC1` (stereo not given): the Potency result is “inactive”.

`COc1ccc(N=C2SC(C(=O)Nc3ccc(F)cc3)CC(=O)N2C)cc1` (stereo not given): the Potency result was “inactive”.

With `O=C(COc1ccccc1)Nc1ccc(C(=O)N2CCCC2)cc1`, the Potency is 89.1 µM (active).

For `CC(C)(C)c1ccc(C(=O)NCc2nnc(SCC(=O)N3CCCc4ccccc43)n2-c2ccccc2)cc1`, the Potency result is “inactive”.

Regarding `COc1ccccc1C(=O)OCc1cc(=O)n2nc(-c3cccs3)sc2n1`, the Potency is 79.4 µM (active).

As to `COc1ccc(CCC(=O)OCC(=O)Nc2ccc(C)c(S(=O)(=O)N(C)C)c2)cc1`, the Potency is 89.1 µM (active).

Take `Cn1c(=O)oc2cc(S(=O)(=O)CCC(=O)NCCc3ccc(Cl)cc3)ccc21`: the Potency entry is “inactive”.

On to `Cc1cccc(C)c1NC(=O)COC(=O)c1ccccc1O`, for which the Potency entry was “inactive”.

`CCOc1ccc(-c2nonc2NC(=O)c2oc3ccc(CC)cc3c2C)cc1`: the Potency result was “inactive”.

On to `O=C(CCc1nc(CN2CCN(S(=O)(=O)c3ccc(Br)cc3)CC2)no1)N1CCCCC1`, for which the Potency result was “inactive”.

Consider `CN1CCN(C(CNC(=O)c2ccccc2F)c2ccc3c(c2)OCO3)CC1` (stereo not given), for which the Potency entry is “inactive”.

For the molecule `COc1ccc(NC(=O)c2ccco2)cc1NC(=O)c1ccc(C#N)cc1F`, the Potency entry was “inactive”.

Take `CCN(C(=O)COC(=O)CCOc1cccc(C)c1)c1c(N)n(Cc2ccccc2)c(=O)[nH]c1=O`: the Potency entry is “inactive”.

For the molecule `CN(Cc1ccccc1)c1ccc(/C=C/c2ccnc3ccccc23)cc1`, the Potency result was “inactive”.

In the case of `CCOc1ccc(N=C2SC(C(=O)O)CC(=O)N2C)cc1` (stereo not given), the Potency entry was “inactive”.

For the molecule `CCOc1ccc(C(=O)COC(=O)c2ccc(-n3cnnn3)cc2)cc1`, the Potency result is “inactive”.

As to `Cc1nc(C)c(C(=O)N(c2ccc(C)c(C)c2)C(C(=O)NCc2ccco2)c2ccccc2)s1` (stereo not given), the Potency was 79.4 µM (active).

As to `Cn1c(N)c(C(=O)COC(=O)c2ccccc2NCc2ccco2)c(=O)n(C)c1=O`, the Potency result is “inactive”.

As to `O=C(COc1ccccc1F)OCc1cc(=O)n2nc(C3CCCCC3)sc2n1`, the Potency result was “inactive”.

On to `Cc1cccc(Cc2c(C)nc3nc(SCc4ccccc4Cl)nn3c2C)c1`, for which the Potency entry is “inactive”.

Consider `COc1ccc(/C=C/c2ccnc3ccccc23)cc1OC`, for which the Potency entry was “inactive”.

With `CCOC(=O)c1cccc(NC(=O)C(Cc2ccccc2)NS(=O)(=O)c2cccc3nsnc23)c1` (stereo not given), the Potency result is “inactive”.

As to `O=C(Nc1ccc(C(=O)O)cc1)/C(=C\c1ccccc1)NC(=O)c1ccc(Br)cc1`, the Potency result was “inactive”.

With `Cc1ccc(S(=O)(=O)c2cn(Cc3ccccc3)c3cc(N4CCCC4)c(F)cc3c2=O)c(C)c1`, the Potency result was “inactive”.

As for `COc1cccc(NC(=O)CN2C(=O)c3ccccc3Sc3ncccc32)c1`, the Potency result was “inactive”.

As for `COc1ccccc1C(=O)Nc1c(C(=O)Nc2ccc(C)cc2)oc2ccccc12`, the Potency entry is “inactive”.

With `Cc1ccc(-c2nn3c(=O)cc(CN4CCN(C(=O)Nc5cccc(C(F)(F)F)c5)CC4)nc3s2)cc1`, the Potency result is “inactive”.

On to `CN(Cc1ccccc1)c1ncnc2onc(-c3ccc(F)cc3)c12`, for which the Potency result was “inactive”.

For the molecule `O=S(=O)(NCc1ccco1)c1cnc(Cl)c(Cl)c1`, the Potency entry is “inactive”.

As for `CCOc1ccc(NC(=O)CSc2nnc3c(n2)[nH]c2ccc(S(=O)(=O)N4CCOCC4)cc23)cc1`, the Potency entry is “inactive”.

Regarding `COc1ccc(OC)c(-n2nnc(-c3nc(-c4cc(OC)c(OC)c(OC)c4)no3)c2C)c1`, the Potency entry is “inactive”.

In the case of `Cc1ccc2nc(COc3ccccc3NC(=O)Nc3ccc(F)c(Cl)c3)cc(=O)n2c1`, the Potency result was “inactive”.

With `O=C(C[n+]1ccncc1)c1ccc2c(c1)CCCC2`, the Potency entry is “inactive”.

In the case of `NC1=NC(c2cc(F)cc(F)c2)n2c(nc3ccccc32)N1` (stereo not given), the Potency result was “inactive”.

For `CC(/C=C/C1(O)C(C)CC(=O)CC1(C)C)OC1OC(CO)C(O)C(O)C1O` (stereo not given), the Potency was 79.4 µM (active).

For the molecule `Cc1noc(C)c1S(=O)(=O)Nc1ccc(C(=O)O)cc1`, the Potency entry was “inactive”.

On to `CCOc1ccccc1NC(=O)CN1CCN(S(=O)(=O)c2ccc(Br)cc2)CC1`, for which the Potency result is “inactive”.

For the molecule `O=[N+]([O-])c1cc(-c2nc(-c3ccccc3)no2)ccc1NCc1ccco1`, the Potency result was “inactive”.

On to `COc1ccc(-c2oc3ncnc(NCCCO)c3c2-c2ccc(OC)cc2)cc1`, for which the Potency entry was “inactive”.

Take `CC1(C)N=C(SCc2ccccc2Cl)c2ccccc2N1`: the Potency entry was “inactive”.

Consider `Cc1ccc(N2CC(c3nnc(Cc4ccccc4Cl)o3)CC2=O)cc1` (stereo not given), for which the Potency entry is “inactive”.

With `COc1ccccc1NC(=O)Cn1cnc2ccc(S(=O)(=O)N3CCC(C)CC3)cc2c1=O`, the Potency entry is “inactive”.

Take `Cc1ccc(CCNC(=O)C2CCN(c3nnc(-n4cccc4CNc4ccc(C)cc4)s3)CC2)cc1`: the Potency entry was “inactive”.

As to `COc1ccc(Cl)cc1NC(=O)CCS(=O)(=O)c1ccc(Br)cc1`, the Potency was 56.2 µM (active).

With `Cc1ccc(-c2nn3c(=O)cc(CN4CCN(S(=O)(=O)c5ccc(Cl)cc5)CC4)nc3s2)cc1`, the Potency result was “inactive”.

Take `CCOc1ccc(N(CC)S(=O)(=O)N2CCCC(C(=O)NCc3ccc(Cl)cc3)C2)cc1` (stereo not given): the Potency result is “inactive”.

On to `COc1ccc(-c2c(C)c3ccc(O)c(CN4CCN(C)CC4)c3oc2=O)cc1OC`, for which the Potency entry was “inactive”.

In the case of `CC1CCN(c2nc3ccc(C(=O)N4CCN(c5ccccc5)CC4)cc3s2)CC1`, the Potency entry was “inactive”.

As for `CCOc1ccccc1N(CC)C(=O)Nc1cn(C)c(=O)c2ccccc12`, the Potency result was “inactive”.

For `O=C(NCCCO)C(=O)Nc1c2c(nn1-c1ccccc1)CSC2`, the Potency entry was “inactive”.

`c1ccc(CSc2nnc(-c3ccco3)c(-c3ccco3)n2)cc1`: the Potency is 7.94 µM (active).

Regarding `CCOC(=O)c1scc(-c2ccc(C)cc2)c1S(=O)(=O)Nc1cc(C)ccc1C`, the Potency entry was “inactive”.

In the case of `C(=Nc1ccc(/C=C/c2ccnc3ccccc23)cc1)Nc1ccc(/C=C/c2ccnc3ccccc23)cc1`, the Potency result is “inactive”.

With `Cn1c(=O)c2c(-c3ccccc3Br)n(Cc3ccccc3)cc2n(C)c1=O`, the Potency entry was “inactive”.

Regarding `Cc1ccc(C)c(N2CCN(C(=O)Cn3nc(C)c4sc5ccccc5c4c3=O)CC2)c1`, the Potency entry is “inactive”.

As for `CC1=C(C)C(=O)OC(C(C)C2CCC3C4CC=C5CC(OC6OC(COC7OC(CO)C(O)C(O)C7O)C(O)C(O)C6O)CC(O)C5(C)C4CCC23C)C1` (stereo not given), the Potency entry is “inactive”.

On to `Cc1ccc(NC(=O)Cn2c(=O)n(-c3ccccc3)c(=O)c3c4c(sc32)CCCC4)cc1`, for which the Potency result was “inactive”.

As to `C/C(=N\Nc1ccc(S(N)(=O)=O)cc1[N+](=O)[O-])c1cccs1`, the Potency is 25.1 µM (active).

Turning to `CCOc1ccc(Nc2c(S(=O)(=O)c3ccccc3)cnc3ccccc23)cc1`, the Potency entry was “inactive”.

As for `Cc1ccc(C)c(NC(=S)NNC(=S)Nc2ccc(C(C)C)cc2)c1`, the Potency entry is “inactive”.

Take `Cc1noc2ncnc(NCc3ccccc3Cl)c12`: the Potency entry was “inactive”.

On to `COc1ccc(C2CC(O)(c3ccccc3)Oc3cc(C)cc(C)c32)cc1` (stereo not given), for which the Potency entry is “inactive”.

In the case of `Cc1ccc(C(=O)CC2(O)C(=O)N(CCc3ccccc3)c3ccc(Br)cc32)cc1` (stereo not given), the Potency entry is “inactive”.

With `O=C(OCN1C(=O)c2ccccc2C1=O)/C(=C\c1ccco1)NC(=O)c1ccccc1`, the Potency entry is “inactive”.

For `COc1ccc(-c2cn3nc(N4CCCC(C(=O)NCCCOC(C)C)C4)sc3n2)cc1` (stereo not given), the Potency entry is “inactive”.

`CCc1ccc2nc3sc(C(=O)Nc4nnc(CC)s4)c(N)c3cc2c1`: the Potency was 22.4 µM (active).

In the case of `CN1CCN(C(=O)c2ccc(NS(=O)(=O)c3ccccc3)cc2)CC1`, the Potency result is “inactive”.

Take `O=C1NN(c2ccccc2)C(=O)/C1=C/c1ccc(-c2cccc(C(=O)O)c2)o1`: the Potency is 8.91 µM (active).

Turning to `CCOC(=O)c1c(S(=O)(=O)N2CCCC(C(=O)NCc3ccc(F)cc3)C2)c(C)n(CC)c1C` (stereo not given), the Potency result was “inactive”.

For the molecule `CC(C)CC(NS(=O)(=O)c1ccc2c(c1)oc(=O)n2C)C(=O)NCc1ccccc1Cl` (stereo not given), the Potency result was “inactive”.

For the molecule `CN(C)c1cccc2ccccc12`, the Potency entry was “inactive”.

Regarding `C=C(C)C(=O)O[C@H]1C/C(C)=C\C(=O)/C=C(\C)[C@H](O)[C@@H]2OC(=O)C(=C)[C@@H]21`, the Potency was 35.5 µM (active).
